# Assay results from PubChem BioAssay AID588382 (National Center for Advancing Translational Sciences (NCATS), 2011).
# Screen size: about 1,300 compounds; about 150 (12%) were called active. Where a call stands in place of a potency, no number is given. Another 30% or so got no clear call; they are omitted. Calls follow the shape of the dose curve; as a rule, active = well fitted cell-killing curve with a large enough effect; inconclusive = small, poorly fitted or top-dose-only effect, or effect the other way; inactive = flat fitted curve, though single readings scatter. Many of the other results were omitted from the sample, so actives are more common in it than they were.
# Assay: qHTS of small molecules that selectively kill Giardia lamblia: Hit Validation in HepG2 cytotox;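 also: compound exposure lasted overnight at 37 deg C; nearly all actives have a fitted effect of over 55% in size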
# Settings: cell viability; Potency: HepG2 cytotoxicity; series mostly up to 38.3 µM
# Source text: Giardia lamblia is a human pathogen afflicting impoverished nations, and the most common cause of outbreaks of diarrhea in the United States. Giardia has been classified by the CDC as a category B bioterrorism organism. The favored anti giardiasis drugs in the US are metronidazole or tinidazole, compounds that have undesirable side effects. Moreover, increasing resistance to drug regimes and recurrence are a concern. It is thus clear that alternative drug treatments are needed.
# In a collaboration between the University of Maryland, College Park and the NIH Chemical Genomics Center, a bioluminescence Giardia viability assay based on the trophozoites' ATP content was developed. This assay is suitable for high throughput screening, and miniaturized the assay for compound screening in 1536-well plates. The goal of the project is to screen the Molecular Libraries Small Molecule Repository (MLSMR) for compounds that selectively kill Giardia trophozoites. This counterscreen looks at the toxicity of the compounds against the human HepG2 cell line.
# NIH Chemical Genomics Center [NCGC]
# NIH Molecular Libraries Probe Centers Network [MLPCN]
# Assay Submitter (PI): Osnat Herzberg, University of Maryland, College Park, MD.
# 4 uL of HepG2 cells ae dispensed into white 1536-well plates. They are incubated overnight at 37 deg C and then 23 nL of compounds are transferred to the wells with a pintool. Plates are incubated overnight at 37 deg C. 2 uL of ATPLite is added and the plates are incubated for 15 min at room temperature before they are read on the ViewLux for luminiescence.
# Potency is read from the fitted curve at half-maximal effect.
row,Structure (SMILES),Potency
1,O=C(CSc1nnc(NC(=O)c2ccccc2)s1)NCc1ccco1,2.07 µM (active)
2,CCOC(=O)CSc1ccc(C(=O)NCCCN2CCOCC2)cc1[N+](=O)[O-],inactive
3,O=C(Cc1ccc(Cl)cc1)Nc1ncc([N+](=O)[O-])s1,inactive
4,COc1cccc2sc(N3CCN(C(=O)c4ccc([N+](=O)[O-])o4)CC3)nc12,inactive
5,COc1ccc(NC(=O)c2ccc([N+](=O)[O-])cc2[N+](=O)[O-])c(OC)c1,inactive
6,CC1CC(C)C(=NNC(N)=O)C(C(O)CC2CCC(=O)NC2=O)C1 (configuration not stated),inactive
7,COc1ccccc1NC(=O)C(=O)N/N=C/c1ccc([N+](=O)[O-])s1,inactive
8,O=C(c1ccc([N+](=O)[O-])o1)N1CCc2ccccc21,inactive
9,Cc1cccc(N=Nc2c(C)c(C#N)c(O)[nH]c2=O)c1,inactive
10,O=[N+]([O-])c1cccc(S(=O)(=O)c2ccc(NCCOCCO)c([N+](=O)[O-])c2)c1,inactive
11,Cc1ccc(S(=O)(=O)N2[C@@H](c3ccccc3F)C(C(=O)O)=CC[C@H]2c2cccc(C)c2)cc1,inactive
12,O=C1N=C(N2CCCCC2)S/C1=C\c1ccc(Br)cc1,inactive
13,O=C1c2cc(F)ccc2-n2c1nc1ccccc1c2=O,5.21 µM (active)
14,CCCC(=O)N1CCN(c2ccc(NC(=O)c3ccc([N+](=O)[O-])o3)cc2)CC1,3.29 µM (active)
15,O=C(Nc1nnc(C23CC4CC(CC(C4)C2)C3)s1)c1ccco1,inactive
16,O=[N+]([O-])c1cc(S(=O)(=O)Nc2cccc(Cl)c2)ccc1N/N=C/c1ccc(N2CCOCC2)cc1,inactive
17,Cc1ccc([C@@H]2CC=C(C(=O)O)[C@H](c3ccccc3)N2S(=O)(=O)c2ccc(C)cc2)cc1,inactive
18,O=[N+]([O-])c1ccc(/C=C/c2ccnc3ccccc23)c([N+](=O)[O-])c1,inactive
19,CC(=O)c1c(C)n([O-])c2ccccc2[n+]1=O,inactive
20,O=C1NCCN1c1ncc([N+](=O)[O-])s1,inactive
21,CN(C(=O)CSc1nc2ccccc2c(=O)n1-c1ccc(F)cc1)C1CCS(=O)(=O)C1 (configuration not stated),inactive

row,Structure (SMILES),Potency
1,O=C(CCCn1cnc([N+](=O)[O-])n1)Nc1ccc(F)c(Cl)c1,inactive
2,O=C(Nc1nnc(SCC(=O)N2CCOCC2)s1)c1ccccc1Cl,2.07 µM (active)
3,COc1ccc(-c2nn(-c3ccccc3)cc2C(=O)N/N=C/c2ccc([N+](=O)[O-])o2)cc1,inactive
4,O=C(NCCO)c1ccc2c3n(nc2c1)-c1ccccc1CO3,2.93 µM (active)
5,Cc1ccc(C2=NCCn3c2c2ccccc2[n+]3[O-])cc1,inactive
6,O=C(Nc1ccc(N2CCCC2)c(Cl)c1)c1ccc([N+](=O)[O-])o1,7.36 µM (active)
7,Cc1cc(C)cc(N=c2c([N+](=O)[O-])nn(-c3ccc(Cl)cc3)n2O)c1,inactive
8,O=C(Nc1ccc(N2CCN(C(=O)c3ccccc3)CC2)cc1)c1ccc([N+](=O)[O-])o1,4.65 µM (active)
9,CCOn1c(=O)c(-c2cccc([N+](=O)[O-])c2)[n+]([O-])c2ccccc21,inactive
10,O=C(Nc1cccc(Cl)c1N1CCOCC1)c1ccc([N+](=O)[O-])o1,inactive
11,O=c1c(-c2ccc(F)cc2)coc2cc(O)ccc12,inactive
12,Cc1nc2cc(NC(=O)c3ccc([N+](=O)[O-])s3)ccc2s1,inactive
13,O=C(c1ccc([N+](=O)[O-])o1)N1CCc2ccccc2C1,inactive
14,COc1ccc(NC(=O)c2ccc([N+](=O)[O-])o2)cc1,3.69 µM (active)
15,COc1cc(/C=C2\COC/C(=C\c3cc(OC)c(OC)c(OC)c3)C2=O)cc(OC)c1OC,2.33 µM (active)
16,COC(=O)c1ccc2cc(OC)cc([N+](=O)[O-])c2n1,inactive
17,O=C(Nc1ccc(S(=O)(=O)N2CCOCC2)cc1)c1ccc([N+](=O)[O-])o1,13.1 µM (active)
18,Cc1ccc(S(=O)(=O)N2[C@@H](c3ccc(Cl)cc3)C(C(=O)O)=CC[C@H]2c2ccc(Cl)c(Cl)c2)cc1,inactive
19,O=C(Nc1ccc2oc(-c3cccnc3)nc2c1)c1ccc([N+](=O)[O-])o1,13.1 µM (active)
20,O=C(Nc1ncc([N+](=O)[O-])s1)c1cccc([N+](=O)[O-])c1,3.29 µM (active)
21,N#Cc1sc(NCc2cccc(Cl)c2)nc1Cl,inactive

row,Structure (SMILES),Potency
1,NC(=O)c1c(NC(=O)CCCn2cnc([N+](=O)[O-])n2)sc2c1CCCC2,inactive
2,COc1ccc(N2CCCC2)c(NC(=O)c2ccc([N+](=O)[O-])o2)c1,inactive
3,O=C(N/N=C/c1ccc([N+](=O)[O-])o1)c1cc(-c2ccc(-c3ccccc3)cc2)nc2ccccc12,2.61 µM (active)
4,CCc1cc(=O)oc2cc(C)cc(OCC(=O)NC3CCN(Cc4ccccc4)CC3)c12,inactive
5,CCOC(=O)C1=C(C)N=c2s/c(=C/c3cccc([N+](=O)[O-])c3O)c(=O)n2C1c1ccc(OC)cc1OC (configuration not stated),inactive
6,CCC1CCCCN1C(=O)c1ccc([N+](=O)[O-])o1 (configuration not stated),inactive
7,O=C1CC(c2ccc(F)cc2)CC2=C1C(c1ccc([N+](=O)[O-])o1)Nc1ccccc1N2 (configuration not stated),inactive
8,O=C(Nc1nc(-c2cccs2)cs1)c1ccc([N+](=O)[O-])o1,1.85 µM (active)
9,COc1ccc(C(CNC(=O)c2oc3cc(Br)ccc3c2C)N2CCCCC2)cc1 (configuration not stated),inactive
10,O=[N+]([O-])c1ccc(/C=N/Nc2nc(N3CCCCC3)nc(N3CCCCC3)n2)o1,inactive
11,O=C(CN1C(=O)c2ccccc2S1(=O)=O)c1ccc2c(c1)OCCO2,2.07 µM (active)
12,NC(=O)CCn1c(C(=O)c2cccc([N+](=O)[O-])c2)c2ccccc2[n+]1[O-],inactive
13,Cc1ncc([N+](=O)[O-])n1CCOC(=O)c1cc(Cl)cc(Cl)c1N,inactive
14,CCn1c(=NC(=O)c2cccc(N3C(=O)CCC3=O)c2)sc2c(OC)ccc(OC)c21,inactive
15,CC(C)C(=O)N1CCN(c2ccc(NC(=O)c3ccc([N+](=O)[O-])o3)cc2)CC1,5.85 µM (active)
16,O=C(NCC1CCCO1)c1ccc([N+](=O)[O-])o1 (configuration not stated),inactive
17,Cc1ccc(NC(=O)CN2C(=O)S/C(=C/c3ccc(O)c([N+](=O)[O-])c3)C2=O)cc1C,inactive
18,O=C(N/N=C/c1ccc([N+](=O)[O-])o1)c1cn2ccc3ccccc3c2n1,inactive
19,O=C(NCc1ccco1)c1ccc([N+](=O)[O-])o1,inactive
20,CC(C)(C)n1nc(-c2ccc(Cl)cc2)c2c(N)ncnc21,inactive
